# Bioassay records as filed in PubChem BioAssay.
# This excerpt belongs to a sample that is enriched for hits.
# KDM5B inhibitor: KDM5B demethylase inhibition; KDM5B demethylase, FDH-coupled NADH fluorescence (FDH is formaldehyde dehydrogenase); Potency, µM (series often up to 57.7 µM), usual class: inhibitors; Q9UGL1; 2.6% of 220,000 active; active = well fitted inhibition curve with a large enough effect; also: 0% is about no effect; nearly all actives have a fitted effect of over 70% in size
#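 Coupled FDH/NAD⁺ fluorescence readout. KDM5BΔAP 200 nM final; compound titration, 10 min RT preincubation; substrate mix 12.5 µM H3K4me3, 25 µM 2-OG, 50 µM Fe(II), 100 µM ascorbate, 0.25 mM NAD⁺, 0.25 U/mL FDH; ΔRFU over 30 min.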
# * hit, by the source's call; i = inactive. Potency is read from the fitted curve at half-maximal effect.
SMILES,KDM5B inhibitor
COc1cccc(NC(=O)Cn2cc(C#N)c3cc(Br)ccc32)c1,i
Cc1cc(N2CCOCC2)nc(Nc2ccc(NC(=O)CC3CCCC3)cc2)n1,i
Cc1ccc2c(c1)C(O)(CC(=O)c1ccccn1)C(=O)N2 (stereo not given),i
COc1ccc(CC(=O)N2CC[C@@H](CC(=O)O)[C@@H](CCN(C)CCN(C)C)C2)cc1,i
O=C(Nc1cccnc1)c1cnc2c(c1)N(Cc1ccccc1)CCC2,35µM*
CN(C)C(=S)SCc1cc(C(C)(C)C)c(O)c(C(C)(C)C)c1,i
CC(NC(=O)c1ccc(-c2ccccc2)cc1)C1CC2CCC1C2 (stereo not given),i
CC(C)CNC(=O)N1CCC(c2noc(-c3ccccc3)n2)C1 (stereo not given),i
COc1cccc(-c2cnc3n[nH]c(-c4ccccc4)c3n2)c1,35µM*
COc1ccc(C(=O)COC(=O)c2ccc(OC(F)F)c(OC)c2)c(OC)c1,i
O=C1CSc2ccc(C(=O)OCC(=O)c3c[nH]c4ccccc34)cc2N1,i
CCC1(CO)CCCN(CCCOc2ccc(C(N)=O)cc2)C1 (stereo not given),i
COc1ccc(S(=O)(=O)N(CC(=O)N2CCC(C(N)=O)CC2)c2ccccc2)cc1OC,i
Cc1ccc(CNC(=O)c2cc3c(N(C)Cc4ccccc4)nc(C)cn3n2)cc1,28µM*
COc1cccc(OC)c1C(=O)C1CC(=O)Nc2c1c(C)nn2-c1ccc(F)cc1 (stereo not given),i
COc1cccc(CN2CCc3nc(C4CC4)nc(-c4ccc(O)cc4)c3C2)c1,i
CCCNC(=O)NCC1c2cc(OC)c(OC)cc2CCN1C(=O)NCC (stereo not given),i
CC(=O)NC(Sc1ccc(Cl)cc1)C(=O)c1ccccc1 (stereo not given),i
O=C(CSCC(O)c1ccccc1)c1c[nH]c2ccccc12 (stereo not given),i
COc1ccc(CC(=O)Nc2ccc(O)c(-c3nc4ccccc4o3)c2)cc1,i
Cc1cc(S(=O)(=O)[C@H]2CS(=O)(=O)C[C@@H]2N2CCN(c3ccc(F)cc3)CC2)ccc1F,i
CC(C)C(NC(=O)c1ccc(CS(C)(=O)=O)cc1)c1ccc(F)cc1 (stereo not given),i
CC(=O)c1ccc(NC(=O)C(C)Sc2ccccc2C(=O)O)cc1 (stereo not given),i
CCC(C)NC(=O)c1cc(-c2cccnc2)nc2ccccc12 (stereo not given),i
COc1ccc2[nH]c(C(=O)N3CCC4(CC3)c3nc[nH]c3CCN4C)cc2c1,28µM*
SMILES,KDM5B inhibitor
O=C(NCc1ccc(C(F)(F)F)cc1)c1nc2sccn2c1Br,i
COCC1CN(Cc2ccc(F)c(F)c2)CC12CCNCC2 (stereo not given),i
CCC(=O)N1CCC2(CC1)CC(N1CCN(c3ccccn3)CC1)CCO2 (stereo not given),i
COc1cccc(CN2CCc3nc(C)nc(-c4ccc(O)cc4)c3C2)c1,i
O=C1CSc2ccc(C(=O)NN(c3ccccc3)c3ccccc3)cc2N1,i
NC(=O)c1cccc(CN2CCCC23Cc2ccccc2N(C(=O)c2ccc(Cl)cc2)C3)c1 (stereo not given),79µM*
Cc1ccc(C)c([S+](=O)([O-])c2nnn3c2nc(NC2CC2)c2ccccc23)c1,79µM*
CC(=O)N1CCC(C(=O)NCc2nnc3ccc(-c4ccc(C)cc4)nn23)CC1,32µM*
N#Cc1ccc(CN2CCCC3(COc4ccccc4C(=O)N3)C2)cc1 (stereo not given),35µM*
O=C(NC1CC1)c1ccc2c(c1)CCCC2,i
Cc1cc(NC(=O)c2cc3n(n2)CC(c2ccc4c(c2)OCO4)OC3)ccc1F (stereo not given),28µM*
CN(C)CCCNC(=O)C1CCCN(c2ncnc3nc[nH]c23)C1 (stereo not given),i
Cc1cc(NC2CC(C)(C)NC(C)(C)C2)nc(C(C)C)n1,i
Cc1ccc(-c2noc([C@@H]3CCCN3C(=O)c3ccccn3)n2)cc1,i
CCOC(=O)c1cc(NC(=O)c2cccc(-c3cc4ccccc4oc3=O)c2)ccc1N1CCOCC1,i
COc1cc(CC(=O)Nc2cc(S(=O)(=O)N3CCCCC3)ccc2C)cc(OC)c1OC,i
Cc1csc(CN2CCCC(c3n[nH]c(=O)n3-c3ccccc3)C2)n1 (stereo not given),i
Cn1c(SCC(=O)N2CCc3ccccc32)nnc1-c1cccc(NC(=O)c2ccccc2F)c1,i
Cc1ccc(NC(=O)CN2CCN(C(=O)CCNS(=O)(=O)c3ccc4ccccc4c3)CC2)cc1,i
Cc1ccc(-n2nnc(S(=O)(=O)c3ccc(Cl)cc3)c2C)cc1F,i
Cc1cc2nc3n(c(=O)c2n1CC(=O)Nc1ccc(F)cc1)CCC3,i
N#Cc1c(-c2ccc(Cl)cc2Cl)csc1N,i
COc1ccc(NC(=O)C2(C)CCCc3cnc(Nc4cccnc4)nc32)cc1 (stereo not given),i
COc1ccc(C(=O)N[C@H](c2cccs2)C2CC(O)C2)c(F)c1F (stereo not given in full),i
Cc1ccccc1-c1onc(C)c1C(=O)NCc1ccc(Cl)cc1,i
SMILES,KDM5B inhibitor
CCn1ncc(C(=O)N[C@@H]2CN(Cc3ccccc3)C[C@H]2CN(C)C)c1C,i
CCCCNc1nc(-c2ccncc2)nc2ccccc12,i
Cc1ccc(-c2cc(C(=O)Nc3cccc(CO)c3)c3ccccc3n2)cc1,i
CCOc1ccccc1C(=O)N1CCC2(CC1)CN(c1ccncn1)CC2CO (stereo not given),i
COc1ncccc1-c1cnc2[nH]cc(CC(=O)Nc3ccncc3)c2c1,40µM*
CN(C)C[C@@H]1CN(c2ncccn2)C[C@H]1NC(=O)c1ccc2cc[nH]c2c1,25µM*
O=C(CCNS(=O)(=O)c1ccc(F)cc1)N1CCN(c2ncccn2)CC1,i
COc1cccc(N2C(=O)NC(=NC3CCCCC3)C23CCN(C(=O)c2ccccc2)CC3)c1,i
CS(=O)(=O)c1ccc(CN2C[C@H](O)C[C@H]2c2nc(-c3ccc4c(c3)OCO4)no2)cc1,i
O=C(NCCc1ccccn1)c1cc(F)cc(F)c1,i
O=C(NCCc1ccccc1)c1cc2cc(F)ccc2[nH]1,i
CCc1ccccc1NC(=O)c1cc2c(s1)CN(C(C)C)C2,7.1µM*
